# Measurements taken from paper PMC7862700, “An all-to-all approach to the identification of sequence-specific readers for epigenetic DNA modifications on cytosine”.
# Columns and labels:
# Assay in all cases: DAPPL (digital affinity profiling via proximity ligation, sequencing); 10 mM Tris-HCl pH 7.5, 50 mM NaCl, 1 mM DTT, 4% glycerol, room temperature, 30 min; GST-TFs on glutathione beads, 16-mer random dsDNA library, 0.1% formaldehyde crosslink after washing; high values mean tight binding
# Conditions in all cases: protein: recombinant; tags: N-terminal GST; dsDNA, one strand shown
# [1] = target: T1, FLI1 (Homo sapiens, UniProt Q01543 1-452)
# T1 sequence: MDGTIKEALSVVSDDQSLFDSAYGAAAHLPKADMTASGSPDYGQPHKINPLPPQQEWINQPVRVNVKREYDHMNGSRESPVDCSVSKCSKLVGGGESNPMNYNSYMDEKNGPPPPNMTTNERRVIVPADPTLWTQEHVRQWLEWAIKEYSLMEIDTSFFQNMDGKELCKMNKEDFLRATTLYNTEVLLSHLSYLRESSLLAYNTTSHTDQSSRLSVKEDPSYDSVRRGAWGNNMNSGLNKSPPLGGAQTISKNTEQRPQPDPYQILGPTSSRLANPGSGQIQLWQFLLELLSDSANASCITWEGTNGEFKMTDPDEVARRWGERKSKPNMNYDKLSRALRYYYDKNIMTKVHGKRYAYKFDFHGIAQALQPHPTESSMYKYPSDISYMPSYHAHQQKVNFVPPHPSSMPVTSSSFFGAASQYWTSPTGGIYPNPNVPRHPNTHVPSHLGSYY
# In short: (§1)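 Sequencing on an Illumina NextSeq500 followed washing, crosslinking with 0.1% formaldehyde, proximity ligation (BsaI/T4 ligase, 1 h, 37 °C) and PCR amplification of pools that had been incubated for 30 min at room temperature with 200 nmole of a random double-stranded 16-mer DNA library in Tris/NaCl/DTT/glycerol buffer. Each pool held DNA-barcoded human transcription factors, expressed in yeast as GST fusions and captured on glutathione beads, plus a tag-only sample. Binding signal is a hexamer's read frequency for a factor divided by its frequency in the tag-only sample.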
# [2] = target: T2, ELK1 (Homo sapiens, UniProt P19419 1-428)
# T2 sequence: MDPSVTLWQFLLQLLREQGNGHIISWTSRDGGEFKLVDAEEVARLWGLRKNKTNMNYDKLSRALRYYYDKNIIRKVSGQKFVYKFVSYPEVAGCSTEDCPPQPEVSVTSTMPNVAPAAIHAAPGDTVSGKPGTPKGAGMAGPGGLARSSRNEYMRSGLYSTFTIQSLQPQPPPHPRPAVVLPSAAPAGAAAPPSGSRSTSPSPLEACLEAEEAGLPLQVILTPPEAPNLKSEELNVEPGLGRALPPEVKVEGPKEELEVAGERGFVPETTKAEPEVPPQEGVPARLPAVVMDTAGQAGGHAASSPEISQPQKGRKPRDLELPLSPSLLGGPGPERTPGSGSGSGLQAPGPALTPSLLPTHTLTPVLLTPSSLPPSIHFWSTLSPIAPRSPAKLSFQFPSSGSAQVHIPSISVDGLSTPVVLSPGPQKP
# In short: as §1
# [3] = target: T3, GABPA (Homo sapiens, UniProt Q06546 1-454)
# T3 sequence: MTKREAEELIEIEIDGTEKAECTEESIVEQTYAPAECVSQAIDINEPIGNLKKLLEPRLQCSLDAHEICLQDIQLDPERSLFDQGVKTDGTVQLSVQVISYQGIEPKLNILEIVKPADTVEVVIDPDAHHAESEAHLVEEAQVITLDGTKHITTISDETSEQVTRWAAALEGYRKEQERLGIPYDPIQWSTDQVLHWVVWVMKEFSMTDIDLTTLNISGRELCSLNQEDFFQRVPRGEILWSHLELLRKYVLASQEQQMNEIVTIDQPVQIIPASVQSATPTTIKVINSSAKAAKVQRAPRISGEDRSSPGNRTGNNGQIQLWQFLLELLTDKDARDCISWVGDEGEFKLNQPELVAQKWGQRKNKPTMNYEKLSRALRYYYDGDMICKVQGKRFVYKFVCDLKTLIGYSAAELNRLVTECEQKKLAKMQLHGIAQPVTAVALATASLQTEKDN
# In short: as §1
# [4] = target: T4, ERG (Homo sapiens, UniProt P11308 1-479)
# T4 sequence: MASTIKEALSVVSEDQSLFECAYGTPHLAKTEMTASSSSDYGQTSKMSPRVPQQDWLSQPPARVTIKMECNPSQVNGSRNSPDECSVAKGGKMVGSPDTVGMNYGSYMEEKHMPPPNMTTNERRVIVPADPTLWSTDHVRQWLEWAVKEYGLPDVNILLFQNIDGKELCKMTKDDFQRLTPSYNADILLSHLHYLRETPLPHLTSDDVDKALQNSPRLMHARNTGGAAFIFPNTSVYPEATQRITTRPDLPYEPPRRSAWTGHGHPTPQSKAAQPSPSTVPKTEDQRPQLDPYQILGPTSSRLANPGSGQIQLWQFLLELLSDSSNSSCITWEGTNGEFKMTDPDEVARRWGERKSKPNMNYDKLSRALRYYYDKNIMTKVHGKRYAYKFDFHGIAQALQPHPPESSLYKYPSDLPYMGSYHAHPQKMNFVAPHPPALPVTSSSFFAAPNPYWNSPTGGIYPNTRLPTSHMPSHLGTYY
# In short: as §1
# [5] = target: ELF1 (Homo sapiens, UniProt P32519 1-619)
# In short: as §1
# [6] = target: T5, EHF (Homo sapiens, UniProt Q9NZC4 1-300)
# T5 sequence: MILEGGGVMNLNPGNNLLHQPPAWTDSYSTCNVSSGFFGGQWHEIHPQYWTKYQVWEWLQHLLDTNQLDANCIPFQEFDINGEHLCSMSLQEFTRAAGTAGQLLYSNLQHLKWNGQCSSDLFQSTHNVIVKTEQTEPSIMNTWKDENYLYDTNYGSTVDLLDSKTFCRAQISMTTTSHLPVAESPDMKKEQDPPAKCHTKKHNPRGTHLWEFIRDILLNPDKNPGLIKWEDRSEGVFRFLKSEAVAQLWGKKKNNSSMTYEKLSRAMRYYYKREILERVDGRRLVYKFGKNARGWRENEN
# In short: as §1
# [7] = target: SPI1 (Homo sapiens, UniProt P17947 1-270)
# In short: as §1
# [8] = target: SPIB (Homo sapiens, UniProt Q01892 1-262)
# In short: as §1
# [9] = target: T6, ELK3 (Homo sapiens, UniProt P41970 1-407)
# T6 sequence: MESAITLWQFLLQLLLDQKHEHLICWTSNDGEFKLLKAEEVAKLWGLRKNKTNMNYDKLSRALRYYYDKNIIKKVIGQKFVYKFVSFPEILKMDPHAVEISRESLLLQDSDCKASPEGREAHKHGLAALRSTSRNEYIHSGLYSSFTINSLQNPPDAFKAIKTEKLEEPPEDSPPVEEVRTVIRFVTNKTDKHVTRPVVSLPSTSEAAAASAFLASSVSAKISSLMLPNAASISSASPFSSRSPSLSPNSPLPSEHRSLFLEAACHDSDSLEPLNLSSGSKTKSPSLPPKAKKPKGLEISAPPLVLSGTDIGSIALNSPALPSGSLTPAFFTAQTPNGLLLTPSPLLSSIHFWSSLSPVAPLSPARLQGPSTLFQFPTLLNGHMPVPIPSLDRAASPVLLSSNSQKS
# In short: as §1
# [10] = target: T7, FEV (Homo sapiens, UniProt Q99581 1-238)
# T7 sequence: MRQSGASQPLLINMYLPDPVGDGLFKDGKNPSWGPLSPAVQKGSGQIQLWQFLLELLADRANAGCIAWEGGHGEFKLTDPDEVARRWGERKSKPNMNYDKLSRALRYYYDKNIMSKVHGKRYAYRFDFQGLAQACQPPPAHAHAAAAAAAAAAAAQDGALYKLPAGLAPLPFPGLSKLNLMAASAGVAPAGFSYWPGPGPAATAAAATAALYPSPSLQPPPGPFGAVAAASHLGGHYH
# In short: as §1
# [11] = target: ETV5 (Homo sapiens, UniProt P41161 1-510)
# In short: as §1
# [12] = target: ELF4 (Homo sapiens, UniProt Q99607 1-663)
# In short: as §1
# [13] = target: ETV1 (Homo sapiens, UniProt P50549 1-477)
# In short: as §1
# [14] = target: T8, ERF (Homo sapiens, UniProt P50548 1-548)
# T8 sequence: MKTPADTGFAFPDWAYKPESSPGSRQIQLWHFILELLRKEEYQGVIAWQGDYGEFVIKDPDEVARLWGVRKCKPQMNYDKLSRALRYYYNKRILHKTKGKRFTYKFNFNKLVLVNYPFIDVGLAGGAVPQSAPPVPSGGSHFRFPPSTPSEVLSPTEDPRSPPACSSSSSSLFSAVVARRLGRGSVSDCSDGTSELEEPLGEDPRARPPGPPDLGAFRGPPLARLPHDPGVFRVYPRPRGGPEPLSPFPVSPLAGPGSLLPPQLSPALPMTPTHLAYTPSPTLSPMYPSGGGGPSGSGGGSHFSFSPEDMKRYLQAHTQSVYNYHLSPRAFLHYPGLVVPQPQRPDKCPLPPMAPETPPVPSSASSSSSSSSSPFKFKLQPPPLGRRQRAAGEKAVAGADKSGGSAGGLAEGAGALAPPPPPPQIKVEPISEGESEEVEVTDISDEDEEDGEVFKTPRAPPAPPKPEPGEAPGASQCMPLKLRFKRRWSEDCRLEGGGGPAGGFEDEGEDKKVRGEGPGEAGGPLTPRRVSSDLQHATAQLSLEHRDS
# In short: as §1
# [15] = target: T9, ETV3L (Homo sapiens, UniProt Q6ZN32 1-361)
# T9 sequence: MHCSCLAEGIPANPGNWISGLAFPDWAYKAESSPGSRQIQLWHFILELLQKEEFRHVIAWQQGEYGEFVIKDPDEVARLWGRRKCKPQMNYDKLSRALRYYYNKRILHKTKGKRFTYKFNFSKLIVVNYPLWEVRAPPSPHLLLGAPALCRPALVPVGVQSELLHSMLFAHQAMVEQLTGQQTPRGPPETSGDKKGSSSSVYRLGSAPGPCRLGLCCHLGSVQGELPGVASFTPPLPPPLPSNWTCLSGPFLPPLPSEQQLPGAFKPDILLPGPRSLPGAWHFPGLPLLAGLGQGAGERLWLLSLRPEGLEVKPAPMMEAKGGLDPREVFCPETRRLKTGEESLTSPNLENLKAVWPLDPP
# In short: as §1
# [16] = target: T10, ETS2 (Homo sapiens, UniProt P15036 1-469)
# T10 sequence: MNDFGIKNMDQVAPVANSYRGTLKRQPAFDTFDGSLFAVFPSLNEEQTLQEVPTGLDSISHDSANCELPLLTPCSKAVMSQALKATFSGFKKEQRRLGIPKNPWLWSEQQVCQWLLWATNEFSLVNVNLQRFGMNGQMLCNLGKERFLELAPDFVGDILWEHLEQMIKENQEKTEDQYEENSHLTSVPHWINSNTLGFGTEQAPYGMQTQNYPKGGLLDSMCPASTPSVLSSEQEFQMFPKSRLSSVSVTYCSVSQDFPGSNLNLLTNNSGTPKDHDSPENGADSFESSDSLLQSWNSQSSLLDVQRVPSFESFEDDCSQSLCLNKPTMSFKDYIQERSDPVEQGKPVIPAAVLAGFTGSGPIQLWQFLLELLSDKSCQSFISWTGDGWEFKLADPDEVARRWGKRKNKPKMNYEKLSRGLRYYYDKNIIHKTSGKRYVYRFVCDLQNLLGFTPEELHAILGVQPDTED
# In short: as §1
# [17] = target: T11, SPDEF (Homo sapiens, UniProt O95238 1-335)
# T11 sequence: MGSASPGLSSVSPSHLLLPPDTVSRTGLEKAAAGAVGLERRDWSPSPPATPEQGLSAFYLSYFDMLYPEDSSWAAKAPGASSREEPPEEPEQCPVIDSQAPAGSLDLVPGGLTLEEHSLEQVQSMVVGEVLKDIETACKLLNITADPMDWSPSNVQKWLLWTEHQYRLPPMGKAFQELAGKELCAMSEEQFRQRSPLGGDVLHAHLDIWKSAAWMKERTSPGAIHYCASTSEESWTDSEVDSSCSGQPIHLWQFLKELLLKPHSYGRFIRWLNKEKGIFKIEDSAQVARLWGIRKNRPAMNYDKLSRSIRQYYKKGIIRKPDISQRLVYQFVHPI
# In short: as §1
# [18] = target: T12, ETV3 (Homo sapiens, UniProt P41162-2 1-143)
# T12 sequence: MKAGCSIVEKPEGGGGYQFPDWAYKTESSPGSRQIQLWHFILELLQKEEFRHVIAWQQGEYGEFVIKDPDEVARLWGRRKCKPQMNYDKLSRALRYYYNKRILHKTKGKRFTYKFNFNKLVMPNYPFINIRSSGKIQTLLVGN
# In short: as §1
# [19] = target: ETV6 (Homo sapiens, UniProt P41212 1-452)
# In short: as §1
# Chain of ETV5 (P41161 whole entry): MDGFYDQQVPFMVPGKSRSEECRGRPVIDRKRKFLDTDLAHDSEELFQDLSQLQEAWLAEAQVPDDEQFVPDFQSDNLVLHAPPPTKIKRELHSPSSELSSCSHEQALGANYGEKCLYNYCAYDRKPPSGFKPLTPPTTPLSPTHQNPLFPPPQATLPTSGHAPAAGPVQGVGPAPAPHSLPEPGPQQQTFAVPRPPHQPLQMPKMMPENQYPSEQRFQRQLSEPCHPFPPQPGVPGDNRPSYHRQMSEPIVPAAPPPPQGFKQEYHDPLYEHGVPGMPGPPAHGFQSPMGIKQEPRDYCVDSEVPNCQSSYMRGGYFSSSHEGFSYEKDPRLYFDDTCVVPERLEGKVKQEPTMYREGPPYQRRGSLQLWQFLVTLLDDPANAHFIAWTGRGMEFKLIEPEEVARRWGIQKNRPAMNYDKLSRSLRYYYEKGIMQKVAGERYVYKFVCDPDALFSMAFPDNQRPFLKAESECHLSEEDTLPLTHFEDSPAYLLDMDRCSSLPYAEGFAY
# Chain of ETV1 (P50549 whole entry): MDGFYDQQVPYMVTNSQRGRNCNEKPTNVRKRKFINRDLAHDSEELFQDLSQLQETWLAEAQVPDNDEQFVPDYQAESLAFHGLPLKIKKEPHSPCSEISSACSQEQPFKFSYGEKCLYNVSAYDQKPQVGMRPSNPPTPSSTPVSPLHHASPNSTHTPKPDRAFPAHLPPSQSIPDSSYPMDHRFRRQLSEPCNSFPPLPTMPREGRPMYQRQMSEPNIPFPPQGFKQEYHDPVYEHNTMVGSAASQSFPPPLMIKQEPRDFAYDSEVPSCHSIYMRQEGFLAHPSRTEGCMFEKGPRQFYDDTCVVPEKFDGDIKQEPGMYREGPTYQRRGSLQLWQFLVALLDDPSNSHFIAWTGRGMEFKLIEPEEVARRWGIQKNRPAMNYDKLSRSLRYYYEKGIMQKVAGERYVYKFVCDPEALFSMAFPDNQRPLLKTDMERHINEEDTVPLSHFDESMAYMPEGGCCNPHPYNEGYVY
# Chain of ETV6 (P41212 whole entry): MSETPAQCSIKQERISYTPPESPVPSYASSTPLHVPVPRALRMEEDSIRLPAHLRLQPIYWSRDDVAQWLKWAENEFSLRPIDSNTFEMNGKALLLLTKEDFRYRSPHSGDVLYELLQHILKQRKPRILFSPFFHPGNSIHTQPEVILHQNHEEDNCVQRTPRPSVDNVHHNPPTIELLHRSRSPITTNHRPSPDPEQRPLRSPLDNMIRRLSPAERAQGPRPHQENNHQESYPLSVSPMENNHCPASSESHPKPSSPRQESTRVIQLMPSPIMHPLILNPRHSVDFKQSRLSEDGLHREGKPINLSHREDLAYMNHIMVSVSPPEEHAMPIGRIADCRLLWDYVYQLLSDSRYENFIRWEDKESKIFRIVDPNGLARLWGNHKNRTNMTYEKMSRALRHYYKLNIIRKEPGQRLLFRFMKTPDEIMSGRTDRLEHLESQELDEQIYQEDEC
# Chain of SPIB (Q01892 whole entry): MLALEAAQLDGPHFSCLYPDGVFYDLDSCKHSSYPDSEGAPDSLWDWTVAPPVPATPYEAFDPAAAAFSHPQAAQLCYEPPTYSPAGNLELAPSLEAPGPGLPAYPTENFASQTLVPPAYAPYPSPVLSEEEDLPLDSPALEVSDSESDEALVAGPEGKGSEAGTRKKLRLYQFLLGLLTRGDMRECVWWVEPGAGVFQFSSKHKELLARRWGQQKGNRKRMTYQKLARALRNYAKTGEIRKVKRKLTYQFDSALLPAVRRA
# Chain of ELF4 (Q99607 whole entry): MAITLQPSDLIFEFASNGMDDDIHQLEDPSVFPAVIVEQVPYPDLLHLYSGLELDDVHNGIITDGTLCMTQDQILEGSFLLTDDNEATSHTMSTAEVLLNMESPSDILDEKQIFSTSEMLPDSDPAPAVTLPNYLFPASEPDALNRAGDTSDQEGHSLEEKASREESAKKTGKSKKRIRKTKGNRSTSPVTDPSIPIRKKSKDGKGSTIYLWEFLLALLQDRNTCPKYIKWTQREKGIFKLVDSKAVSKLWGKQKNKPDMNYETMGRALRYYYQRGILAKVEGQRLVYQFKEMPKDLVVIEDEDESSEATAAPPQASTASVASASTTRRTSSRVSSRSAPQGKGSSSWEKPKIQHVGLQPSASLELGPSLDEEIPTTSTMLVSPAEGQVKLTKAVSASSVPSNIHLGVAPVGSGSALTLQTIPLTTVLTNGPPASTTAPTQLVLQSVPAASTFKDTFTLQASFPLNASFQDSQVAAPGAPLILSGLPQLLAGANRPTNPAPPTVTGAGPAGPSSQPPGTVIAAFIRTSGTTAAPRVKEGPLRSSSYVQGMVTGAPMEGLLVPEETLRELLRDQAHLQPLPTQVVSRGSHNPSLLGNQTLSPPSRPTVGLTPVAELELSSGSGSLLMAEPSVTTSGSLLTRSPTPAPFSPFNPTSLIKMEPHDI
# Chain of ELF1 (P32519 whole entry): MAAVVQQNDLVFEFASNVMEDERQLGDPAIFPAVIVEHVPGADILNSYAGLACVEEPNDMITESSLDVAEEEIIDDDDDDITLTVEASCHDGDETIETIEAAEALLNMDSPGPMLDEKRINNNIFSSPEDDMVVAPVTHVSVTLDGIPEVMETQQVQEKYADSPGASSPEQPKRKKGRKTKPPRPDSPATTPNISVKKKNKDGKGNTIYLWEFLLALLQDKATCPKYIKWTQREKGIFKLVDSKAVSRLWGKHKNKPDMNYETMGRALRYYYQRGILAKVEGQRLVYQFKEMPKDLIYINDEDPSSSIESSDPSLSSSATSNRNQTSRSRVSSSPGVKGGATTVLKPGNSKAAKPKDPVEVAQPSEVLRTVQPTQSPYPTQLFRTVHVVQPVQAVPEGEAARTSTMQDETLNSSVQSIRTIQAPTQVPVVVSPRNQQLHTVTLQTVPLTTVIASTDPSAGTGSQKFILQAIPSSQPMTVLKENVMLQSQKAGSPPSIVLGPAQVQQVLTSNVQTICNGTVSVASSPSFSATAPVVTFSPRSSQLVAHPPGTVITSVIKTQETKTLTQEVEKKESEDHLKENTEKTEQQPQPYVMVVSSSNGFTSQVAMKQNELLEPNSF
sequence,measurement,setting,value
CATGCA,binding signal,[1],"1.1 fold enrichment (6-mer frequency, TF over GST control)"
same,binding signal,[2],"1.08 fold enrichment (6-mer frequency, TF over GST control)"
same,binding signal,[3],"1.16 fold enrichment (6-mer frequency, TF over GST control)"
same,binding signal,[4],"1.04 fold enrichment (6-mer frequency, TF over GST control)"
same,binding signal,[5],"1.1 fold enrichment (6-mer frequency, TF over GST control)"
same,binding signal,[6],"1.12 fold enrichment (6-mer frequency, TF over GST control)"
same,binding signal,[7],"1.02 fold enrichment (6-mer frequency, TF over GST control)"
same,binding signal,[8],"1.07 fold enrichment (6-mer frequency, TF over GST control)"
same,binding signal,[9],"1.02 fold enrichment (6-mer frequency, TF over GST control)"
same,binding signal,[10],"1.1 fold enrichment (6-mer frequency, TF over GST control)"
same,binding signal,[11],"1.1 fold enrichment (6-mer frequency, TF over GST control)"
same,binding signal,[12],"1.11 fold enrichment (6-mer frequency, TF over GST control)"
same,binding signal,[13],"1.11 fold enrichment (6-mer frequency, TF over GST control)"
same,binding signal,[14],"1.09 fold enrichment (6-mer frequency, TF over GST control)"
same,binding signal,[15],"1.16 fold enrichment (6-mer frequency, TF over GST control)"
same,binding signal,[16],"1.06 fold enrichment (6-mer frequency, TF over GST control)"
same,binding signal,[17],"1.13 fold enrichment (6-mer frequency, TF over GST control)"
same,binding signal,[18],"1.05 fold enrichment (6-mer frequency, TF over GST control)"
same,binding signal,[19],"1.18 fold enrichment (6-mer frequency, TF over GST control)"
